For 62 molecules, fluorescence interference ratio results are on record in PubChem BioAssay AID720488 (Milwaukee Institute for Drug Discovery, 2013).

Out of some 16,000 compounds screened, about 960 (6%) were called active.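 The calls were made as follows: active = compound fluorescence over control fluorescence at most 0.8, a quencher, or at least a set upper limit, an enhancer; inactive = ratio between 0.8 and the set upper limit.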 This excerpt belongs to a sample that is enriched for actives.

A short description of this assay: Cy5 fluorescence quenchers or enhancers, artefact control for HCV NS3 helicase inhibitor project, biochemical, ChemBridge library, Cy5 readout (AID 720488). Particulars: Cy5-dT15 DNA with NS3h, at 100 µM, actives lie on both sides, signal over control mean, under 1 quenches.
Take `CCC1=NN(C(=O)c2cccc(Br)c2)C(O)(c2ccc(C)cc2)C1` (configuration not stated): the fluorescence interference ratio was 0.942 (inactive).
On to `COc1cc(NC(=O)c2cnn3c2NC(c2cccs2)CC3C(F)(F)F)c(OC)cc1Cl` (configuration not stated), for which the fluorescence interference ratio is 0.659 (active).
In the case of `O=C(/C=C/c1cc2c(cc1Br)OCO2)c1ccc(Cl)cc1`, the fluorescence interference ratio is 1.06 (inactive).
Turning to `O=C(NC(=S)Nc1ccc([N+](=O)[O-])cc1O)c1ccc(Br)cc1`, the fluorescence interference ratio is 0.952 (inactive).
For `CC(C)COc1ccc(C(=O)Nc2cc([N+](=O)[O-])ccc2Cl)cc1`, the fluorescence interference ratio is 0.656 (active).
With `CCOC(=O)c1ccc(-n2c(C)cc(/C=N\n3cnnc3)c2C)cc1`, the fluorescence interference ratio was 1.03 (inactive).
For `COc1ccc(S(=O)(=O)N(CCc2ccccc2)CC(=O)Nc2ccccc2F)cc1` the value was 1 (inactive); for `O=C(CSc1nnc(-c2ccc(Br)cc2)o1)OCc1ccccc1`, 0.95 (inactive).
For `COc1cc(/C=C2/SC(=S)NC2=O)ccc1OCCOCCOc1ccc(C)cc1`, the fluorescence interference ratio was 0.925 (inactive).
Under `CC(=O)Nc1ccc(NC(=S)NC(=O)/C=C/c2ccccc2)cc1` stands 1.07 (inactive).
Turning to `CCC(=O)NC(N)=Nc1nc(C)c2cc(C)cc(C)c2n1`, the fluorescence interference ratio is 1.11 (inactive).
For `Cc1cc(C(=O)Nc2ccccc2C(=O)O)ccc1NC(=O)CC(C)C` the value was 1.04 (inactive).
With `COCCCNC(=O)C(=O)NCCc1ccc(OC)c(OC)c1`, the fluorescence interference ratio is 0.956 (inactive).
Under `COc1ccccc1OCC(=O)Nc1nc(-c2cccs2)c(NC(=O)c2ccccc2)s1` stands 0.958 (inactive); under `C=CC[n+]1c(-c2ccc(OC)cc2)csc1Nc1cccc(C)c1C`, 1.2 (active); under `CCOC(=O)C1=C(C)N=c2s/c(=C/c3ccc(C(=O)OC)cc3)c(=O)n2C1c1ccc(OC(C)=O)cc1` (configuration not stated), 1.07 (inactive).
Under `CCNC(=O)NC1C(NC(=O)NCC)N(C)C(=O)N1C` (configuration not stated) stands 0.995 (inactive); under `O=C(/C=C\c1ccccc1)Nc1ccc(Br)cn1`, 0.948 (inactive); under `C=CCN1C(=O)/C(=C\c2cc(Cl)c(O)c(Cl)c2)SC1=S`, 0.772 (active).
Under `COc1ccccc1C(=O)N=Nc1c(O)n(C)c2ccccc12` stands 1.03 (inactive).
Consider `CCN1C(=O)/C(=C\c2cn(Cc3ccc(F)cc3)c3ccccc23)SC1=S`, for which the fluorescence interference ratio was 1.07 (inactive).
Under `COc1ccc(N(CC(=O)Nc2ccc(C(C)C)cc2)S(=O)(=O)c2ccc(C)cc2)c(OC)c1` stands 1.04 (inactive); under `O=C(NCc1cccs1)c1cc2n(n1)C(C(F)(F)F)CC(c1ccc(Cl)c(Cl)c1)N2` (configuration not stated), 1.05 (inactive).
Consider `O=C(Nc1nc2ccccc2s1)c1ccc2c(c1)OCO2`, for which the fluorescence interference ratio is 0.992 (inactive).
For `O=C(CSc1ccc(Cl)cc1Cl)Nc1cccc([N+](=O)[O-])c1` the value was 0.897 (inactive).
Under `CCC(=O)Nc1ccc(-c2nc3ccccc3o2)cc1` stands 0.946 (inactive).
With `O=C(NCCCN1CCOCC1)C(=O)Nc1ccc(F)cc1`, the fluorescence interference ratio was 1.06 (inactive).
Under `CC(C)(C)N1C(=O)NC(=O)C(=Cc2cccs2)C1=O` stands 1.01 (inactive); under `CC(=O)COc1ccc2c(-c3ccccc3)cc(=O)oc2c1`, 0.969 (inactive); under `Cc1cccc(N=C2NC(=O)CS2)c1C`, 1 (inactive).
For `O=C(Nc1ccc(OC(F)(F)F)cc1)c1nn2c(c1Br)NC(c1cccs1)CC2C(F)(F)F` (configuration not stated) the value was 1 (inactive).
Under `O=C(Nc1ccc(Cl)c(Cl)c1)Nc1nnc(-c2ccc(Br)cc2)s1` stands 1.03 (inactive); under `COc1cc(C(=O)N2CCC(Cc3ccccc3)CC2)c([N+](=O)[O-])cc1OC`, 0.65 (active).
For the molecule `O=C(COC(=O)C1CCCN1C(=O)OCc1ccccc1)c1ccc(-c2ccccc2)cc1` (configuration not stated), the fluorescence interference ratio is 1.04 (inactive).
Take `CN(C)c1ccc(/C=C2/SC(=S)N(c3ccc(F)cc3)C2=O)cc1`: the fluorescence interference ratio was 1.06 (inactive).
Under `CC(C)N1C(=O)/C(=C/c2ccc(O)cc2)SC1=S` stands 0.867 (inactive).
As for `Cc1cc(C(=O)N2CCN(c3cccc(Cl)c3)CC2)ccc1[N+](=O)[O-]`, the fluorescence interference ratio is 0.957 (inactive).
For `COC(=O)C1=C(C)NC2=C(C(=O)c3ccccc32)C1c1cc2c(cc1Br)OCO2` (configuration not stated) the value was 1.02 (inactive); for `O=C(NCCN1CCN(S(=O)(=O)c2ccccc2)CC1)C(=O)Nc1ccc(Br)cc1`, 1.01 (inactive); for `O=C1c2ccccc2C(=O)c2c1cccc2N1CCN(CCO)CC1`, 1.22 (active).
For the molecule `O=C(CSc1ncc(-c2ccccc2)[nH]1)Nc1ccc(Br)cc1`, the fluorescence interference ratio is 0.959 (inactive).
For `COc1ccc(C2CC(c3ccc([N+](=O)[O-])cc3)=NN2)cc1` (configuration not stated) the value was 0.645 (active); for `COC(=O)C1CC(OCc2ccccc2)C1` (configuration not stated), 0.97 (inactive).
Take `COc1ccc(C(=O)Nc2ncc([N+](=O)[O-])s2)cc1OC`: the fluorescence interference ratio was 0.92 (inactive).
With `CCOCCOCCC(C(=O)O)P(=O)(c1ccccc1)c1ccccc1` (configuration not stated), the fluorescence interference ratio is 0.631 (active).
As for `CCc1ccc(N2C(=O)/C(=C/c3cc(C)n(-c4cccnc4)c3C)C(=O)NC2=S)cc1`, the fluorescence interference ratio was 1.1 (inactive).
Regarding `CCCCOCP(=O)(c1ccccc1)c1ccccc1`, the fluorescence interference ratio is 1.1 (inactive).
Under `CN1CCN(C(=O)c2cc3nc(-c4cccs4)cc(C(F)(F)F)n3n2)CC1` stands 0.935 (inactive).
For `CCCCOC(=O)CCN1C(=O)/C(=C/c2ccc3c(c2)OCO3)SC1=S` the value was 0.998 (inactive); for `N#Cc1c(SCC(=O)c2ccc(Cl)cc2)nc2c(c1-c1ccco1)CCCC2`, 0.953 (inactive).
`COc1cccc(C2C(C(=O)Nc3ccccc3)=C(C)N=c3s/c(=C\c4c[nH]c5ccccc45)c(=O)n32)c1` (configuration not stated): the fluorescence interference ratio is 1.04 (inactive).
Under `CC(=O)c1cccc(NC(=O)c2ccc(N(Cc3ccc(Cl)cc3)S(C)(=O)=O)cc2)c1` stands 0.635 (active).
Under `O=C(/C=C/c1ccccc1)NC(=S)Nc1ccc([N+](=O)[O-])cc1` stands 1.02 (inactive).
Under `CC(=O)OC(OC(C)=O)c1ccc([N+](=O)[O-])s1` stands 0.829 (inactive).
Turning to `CC1(C(=O)Nc2ccccc2Cl)CC2c3ccccc3C1c1ccccc12` (configuration not stated), the fluorescence interference ratio was 0.972 (inactive).
Under `O=C1/C(=C\c2cccc(C(F)(F)F)c2)SC(=S)N1c1ccccc1` stands 1.08 (inactive); under `Cc1cccc(CN2CCN(S(C)(=O)=O)CC2)c1`, 0.788 (active).
Under `CCOC(=O)CSc1nnc(-c2cccc(Br)c2)o1` stands 1.15 (inactive).
`COc1ccc(Br)cc1C(=O)Nc1ccc(F)c([N+](=O)[O-])c1`: the fluorescence interference ratio is 0.959 (inactive).
As for `O=C(Cc1ccc(Cl)cc1)Nc1nccs1`, the fluorescence interference ratio is 0.993 (inactive).
Under `COc1ccc(/C=C2\C(=O)NC(=S)N(c3ccc(Br)cc3)C2=O)cc1` stands 1.05 (inactive).
Take `Cc1ccc(/C=C/C(=O)Nc2cccc([N+](=O)[O-])c2)o1`: the fluorescence interference ratio was 0.895 (inactive).
